Among all 13,000 compounds or so, about 3,200 (25%) showed an effect of 50% or more. This is one part of the list.
system: P. falciparum stage V gametocytes; design: BacTiter-Glo ATP luminescence viability of purified stage V gametocytes in 384-well plates, per cent inhibition versus DMSO; conditions: 48 h, 5 µM; inhibitor

Structure (SMILES)	% Inhibition [%]
C=CCCCNCC(NCCCNc1cc(=O)c2ccccc2[nH]1)c1cc(Br)cc(Br)c1 (stereo not drawn) [TCMDC-140371]	-52.81
Clc1ncnc2scc(-c3ccc(Br)cc3)c12 [TCMDC-125318]	-35.26
CN(C)CCNCc1cccc(-c2cccc(-c3nc4ccccc4[nH]3)c2)c1 [TCMDC-132680]	40.55
Oc1ccc(CCNCCCCCCNCCCc2ccc(Cl)cc2)cc1O [TCMDC-131264]	107.9
CC(C)NCc1cccc(-c2cccc(-c3nc4ccc(F)cc4[nH]3)c2)c1 [TCMDC-132747]	-26.37
CCN(CC)c1ccc2nc(N)nc(N)c2c1 [TCMDC-137860]	-57.34
c1csc(-c2ccc3c(c2)CC(NCc2c[nH]c4cnccc24)C3)c1 (stereo not shown) [TCMDC-134833]	42.25
CCc1cc2c3c(N)nc(N)nc3ccc2n1C(C)CC (stereo not shown) [TCMDC-137308]	10.89
CN1CC[C@H](N(Cc2ccccc2F)c2ccc(C#N)c(Cl)c2)C1 [TCMDC-137035]	21.12
CS(=O)(=O)Nc1ccc2[nH]cc(C3CCN(CC4CCC(NC(=O)/C=C/c5ccc(Cl)c(Cl)c5)CC4)CC3)c2n1 (stereo not shown) [TCMDC-140088]	4.239
CCN1CCN(c2cc(C)c3cc(NC(=O)c4cccc([N+](=O)[O-])c4)ccc3n2)CC1 [TCMDC-125577]	8.914
Cc1cccc2[nH]c(-c3cccc(-c4cccc(NC(=O)c5cncn5C)c4)c3)nc12 [TCMDC-137063]	85.59
O=C(Nc1ccc(Cl)c(C(F)(F)F)c1)NC1CCN(CCCCCNC(=O)C2CC2c2ccc(Cl)c(Cl)c2)CC1 (stereo not drawn) [TCMDC-136260]	59.16
OCCN1CCN(c2ccc(Nc3ccnc4cc5ccccc5cc34)cc2)CC1 [TCMDC-123915]	73.35
O=C(/C=C/c1ccc(Cl)c(Cl)c1)NCC(CCCN1CCC(c2c[nH]c3ccccc23)CC1)c1ccccc1 (stereo not shown) [TCMDC-139506]	-7.536
CNCCNCc1cccc(-c2ccc(-c3nc4ccccc4[nH]3)s2)c1 [TCMDC-132823]	28.05
COc1cccc(C(=O)C2CC2CN2CC=C(c3c(C)[nH]c4ccccc34)CC2)c1 (stereo not shown) [TCMDC-136874]	78.13
COc1ccc(C2CCN(CCN3CCC(NC(=O)c4cccc(-c5ccncc5)c4)CC3)CC2)c(OC)c1 [TCMDC-135431]	-2.358
N#Cc1ccc(CNCCCCCCNCc2ccc(C#N)c3ccccc23)c2ccccc12 [TCMDC-137849]	40.84
O=C(NCc1ccc(F)cc1)c1cnc(N2CCN(c3ccncc3)CC2)c(Cl)c1 [TCMDC-134627]	-0.3882
O=C(CCCCCNC(=O)c1ccc(O)c(-c2ccc(Cl)c(Cl)c2)c1)NC1CCCc2ccccc21 (stereo not shown) [TCMDC-140866]	4.143
CC(C)NCc1cccc(-c2cccc(NC(=O)c3cccc(C#N)c3)c2)c1 [TCMDC-132662]	13.1
O=C(NC1CCC(CN2CCC(c3c[nH]c4ccccc34)CC2)CC1)c1ccc(-c2cc(C(F)(F)F)ccc2Cl)o1 (stereo not shown) [TCMDC-140350]	-5.918

Structure (SMILES)	% Inhibition [%]
CCNCc1cccc(-c2ccc3ccnc(N)c3c2)c1 [TCMDC-136869]	65.98
COc1ccc(CNC2CCN(C)CC2)cc1-c1ccc(S(=O)(=O)NC2CCC2)cc1 [TCMDC-132245]	84.43
CC(C)(C)N1CCC(N(Cc2ccc(-c3ccc(C(F)(F)F)cc3)cc2)C(=O)Cn2c(CCc3cccc(F)c3F)cc(=O)c3cccnc32)CC1 [TCMDC-136011]	120.6
CCOC(=O)c1c(-c2ccccc2)[nH]c2c(sc3ccccc32)c1=O [TCMDC-131540]	7.736
CCc1cn2c3c(cc(C(=O)N[C@@H](Cc4ccccc4)[C@H](O)CNCc4ccccc4)cc13)N(C)S(=O)(=O)CC2 [TCMDC-135883]	74.56
CC1(CCc2ccccc2)N=C(N)N(Cc2ccccc2)C(=O)C1c1ccc(Cl)c(Cl)c1 (stereo not shown) [TCMDC-136509]	88.15
CN(C)CCN(C)Cc1cccc(-c2cccc(NC(=O)c3cccc(C#N)c3)c2)c1 [TCMDC-133360]	6.032
CCCCNCc1ccc(-c2nc(CN(CCCn3ccnc3)C(=O)NC3CC3c3ccccc3)cs2)cc1 (stereo not shown) [TCMDC-141638]	80.86
O=C(/C=C/c1cccc(C(F)(F)F)c1)NCCCCCN1CCN(C(=O)Nc2ccc(Cl)c(Cl)c2)CC1 [TCMDC-135794]	-9.962
O=C(/C=C/c1ccc(Cl)c(Cl)c1)NCCCCCN1CCN(C(=O)Nc2cccc(F)c2)CC1 [TCMDC-135731]	4.224
C(=NNc1cc(-c2ccccc2)nc2ccccc12)c1cccnc1 [TCMDC-142052]	-23.81
O=C(Nc1ccc(Cl)cc1)Nc1ccc(Cn2ncc(N3CCCNCC3)c(Cl)c2=O)cc1 [TCMDC-133331]	-14.26
CC12CCC(CN(CC(O)Cn3c4ccccc4c4cc(I)ccc43)C1)C2(C)C (stereo not drawn) [TCMDC-124075]	-73.11
COc1ccc(OC)c(CC2c3ccc(Br)c(O)c3CCN2C)c1 (stereo not drawn) [TCMDC-137439]	12.74
O=C(/C=C/c1ccc(Cl)c(Cl)c1)NCCCCCN1CCCN(C(=O)Nc2ccc(Cl)cc2)CC1 [TCMDC-135748]	-7.449
Brc1cc2c(cc1C=NNc1nc(Nc3ccccc3)nc(Nc3ccccc3)n1)OCO2 [TCMDC-124195]	14.96
COc1ccc(CN2CCC(C(=O)Nc3cccc(-c4cccc(Cl)c4)c3)CC2)cc1O [TCMDC-124610]	-57.51
CCc1c(CCNCCCCCCNCCc2ccc(Br)cc2)ccc(O)c1O [TCMDC-132044]	115.9
Clc1ccccc1CCNCC1CCN(CC2CCCCC2)CC1 [TCMDC-141344]	100.3
O=C(/C=C/c1ccc(Cl)c(Cl)c1)N1CCC(CN2CCC(Cc3c[nH]c4ccccc34)CC2)CC1 [TCMDC-140143]	-20.89
CCOc1cccc(C(=O)Nc2cccc(CN3CCCN(Cc4cccc(O)c4)CC3)c2)c1 [TCMDC-141861]	-4.748
CC1CN(c2ccnc3ccc(Sc4ccc(Oc5ccccc5)cc4)cc23)CC(C)N1 (stereo not drawn) [TCMDC-135857]	94.55
O=S(=O)(Nc1cccc(CCN2CCC(N3CCCCC3)CC2)c1)c1ccc(Oc2ccccc2)nc1 [TCMDC-134073]	14.52

Structure (SMILES)	% Inhibition [%]
O=C(O[C@H]1CN[C@H](C#Cc2cc3c(Nc4ccc(OCc5cccc(F)c5)c(Cl)c4)ncnc3s2)C1)N1CCCC1 [TCMDC-135291]	-17.95
CCCC(=O)Nc1ccc(Cl)c(NC(=O)COc2cc(C)ccc2C(C)C)c1 [TCMDC-123706]	-6.515
Cc1cc(N2C(N)=NC(N)=NC2(C)C)ccc1Cl [TCMDC-137705]	-13.35
CCN(CC)CCN(CCN(CC)CC)c1ccc(-c2nc3cc(Cl)c(Cl)cc3[nH]2)cc1 [TCMDC-139329]	70.38
O=[N+]([O-])c1ccc(Oc2c(Cl)cc(S(=O)(=O)NC3CCC(CN4CCC(c5c[nH]c6ccccc56)CC4)CC3)cc2Cl)c(Cl)c1 (stereo not shown) [TCMDC-140165]	62.46
CCOC(=O)CN1Cc2cc(NCc3ccc4ccc5nc(C)[nH]c(=O)c5c4c3)ccc2C1=O [TCMDC-137815]	10.92
CCC(=O)Nc1ccc(Nc2nc(C)cc(N3CCCC3)n2)cc1 [TCMDC-124971]	-15.13
C=CCc1cccc(OC)c1OCCCON1C(N)=NC(N)=NC1(C)C [TCMDC-131337]	-10.44
CCCc1cn2c3c(cc(C(=O)N[C@@H](Cc4ccccc4)[C@H](O)CNC4CCOCC4)cc13)N(C)S(=O)(=O)CC2 [TCMDC-135772]	9.174
Cc1ccc2c(NN=Cc3cccc(F)c3)cc(C)nc2c1 [TCMDC-142067]	59.3
COc1cccc(C(=O)Nc2ccc(-c3nc4ccccc4[nH]3)cc2)c1 [TCMDC-124429]	5.991
COc1cccc(OC)c1OCCCON1C(N)=NC(N)=NC1(C)C [TCMDC-131731]	5.866
Cc1noc(C)c1CN1Cc2ccccc2OC2(CCN(Cc3c[nH]c4cnccc34)CC2)C1 [TCMDC-133381]	19.56
O=C(Cc1cccnc1)Nc1cccc(-c2cccc(-c3nc4ccc(C(F)(F)F)cc4[nH]3)c2)c1 [TCMDC-136815]	21.33
CC(C)CNCc1cccc(-c2cccc(CN(C(=O)Nc3ccccc3)C3CCN(Cc4ccccc4)CC3)c2)c1 [TCMDC-140584]	53.9
COc1ccc(-c2cnc3ccc(NCc4ccc(S(N)(=O)=O)cc4)nn23)cc1 [TCMDC-136687]	45.37
O=c1cc(NCCCNCc2cc(Br)cs2)[nH]c2ccccc12 [TCMDC-139310]	-17.04
CC(C)(C)c1cc(N=NC(=O)c2ccncc2)cc(C(C)(C)C)c1O [TCMDC-123490]	-20.54
CCOC(=O)c1ccc(N2CCN(CCCNC(=O)/C(=C/C=C/c3cc4cc(Cl)c(Cl)cc4[nH]3)OC)CC2)cc1 [TCMDC-139306]	-53.61
O=C(Nc1ccc(-c2nc3ccccc3[nH]2)cc1)c1ccc(-c2cccc([N+](=O)[O-])c2)o1 [TCMDC-125805]	-5.454
CC1(C)N=C(N)N=C(N)N1OCCCOc1cccc2ccccc12 [TCMDC-131626]	30.73

— PMC4552634, “A New Set of Chemical Starting Points with Plasmodium falciparum Transmission-Blocking Potential for Antimalarial Drug Discovery” (PLoS ONE, 2015)
